PubChem BioAssay AID1508600 (Functional Genomics Laboratory (NCATS/FGL), 2020)
In all, about 53,000 sequences went through this assay and about 3,700 (7%) were called active.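 Rule for the calls: active = gene knockdowns whose robust z-score for IL-1 alpha signal is at least 2 or at most -2, so actives lie on both sides; inactive = the rest.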 Shown is part of a subset that was picked to be rich in actives.

experiment: Components of the Cytosolic LPS Sensing Pathway: Gene Identification via Genome-wide siRNA Screen; details: RAW264.7 macrophages, IL-1a HTRF, actives lie on both sides, screened at 100 nM (by protocol), cells primed 5 h with Pam3CSK4 first;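 note: robust z of the log signal after scaling to non-targeting control siRNA wells of the plate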
Method in brief: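 Supernatant IL-1a by HTRF from RAW264.7 cells primed with Pam3CSK4 (5 hours) and transfected with LipidA (24 hour) after 48h siRNA knockdown at 100 nM; cell viability checked with CellTiter-Glo.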

z-score, active:
GGUGUUUGGGCGGUUUGAATT against Snx15 -2.25
GGACACAGAUAGAAAUACUTT against Glo1 2.73
GGCUAGAAAACCUCUAUCUTT against Lrrc18 -2.11
GGAGAAGGUCGAAAAGCCUTT against Rybp -2.01
GCUGAGUUGACUCCUACUGTT against Mcpt1 -2.23
GGACUUGAUGACAGUGAAUTT against Strada -2.27
GGAGAUGAAAAGAGAAAUCTT against Cct6b 2.41
CGCGGUGUUCGACAUCUUGTT against Noc4l 2.12
CCAUACAUCCGAGAGUUUGTT against Snrnp70 2.37
GCAAAACUUGACUACCGCCTT against Bzw1 2.08
UGCCUGUAAACCAACAAGGTT against Prb1 -2.04
AUUCAUUGGGAAAAAUUAUTT against Olfr127 -2.38
GGAAUAAAGCUCAUCUACGTT against Slc43a2 2.09
GCGGGAUUGGUCAUUCCACTT against Mrpl45 2.97

z-score, inactive:
GGUCAGAUUAUGCUUUAGATT against Mrgpre -0.783
GGUGCUGGUGGAUGAACUATT against Nags -1.5
GCCACACACCUUCUAUAAUTT against Ptprs -0.62
GCAGCCAAAUUCAUCCUCATT against Tspan33 -0.552
GCACUCACGAUCAUCUUUGTT against Has1 -0.513
GCAUUGAAGUCACCUCCACTT against Clcn2 0.161
GGAUCUCUUUUUUCACAUGTT against Kcne2 0.605
GGUGGAGAAGCUCAUUGCUTT against Zap70 0.444
GCCAGAGUUUAUUAACUGCTT against Stxbp6 -0.809
CCAAGAUUCAUAAGAAGGCTT against Tas2r131 0.646
GGAAGAUGGGCUAUUUCAUTT against Gabra6 0.545
GCAUCGAUCUUGAGUUAGATT against Hebp1 0.579
GCACACCAGAUCUACUUCUTT against Cyp2b9 0.3
CCGUGAUCUUAAACCCUCUTT against Mapk7 -0.988
CCAGAUGGGAUACCUCUACTT against Tmed6 0.303
CCUUUGACGGCCAUGAGUATT against Muc6 -1.39
GGUUUUUGUUAAGGUCAAUTT against Abca16 0.209
CGACUUUGGAGAAUUUCAATT against Synrg -0.573
CCAAGAUUGACAUCAUCCGTT against Pkn1 -0.595
GGAGUUCCAGCAGCUCUAUTT against Vsnl1 0.741
GGAUACAUUAAGGUGCAAGTT against Aldh1a7 0.819
GGGAUAUCAAAGCAAAAAUTT against Rab8a -0.578
GAAUGUCUGAGCAAGGAGGTT against Arpp21 0.227
GCACGUACUGUUCUAGAAGTT against Kcng4 1.48
GCUACUCUUUGUCUCAUGUTT against Hexb -0.826
CCUAGGAUAGAGAUUGUUGTT against Ndufaf3 0.135
GGCAGAUACUUCUCUGGAGTT against Sdc4 -0.498
CCUUACCACAUCCUUGUCGTT against Fcf1 -1.33
GGUUAAGUCCCUAGGACAUTT against Blzf1 0.998
CCUAAGCUUAGAUCAACAUTT against Dhx36 -0.735
GGAUCUUUACAUCUCUAACTT against Krtap31-1 1.58
GGAAUAGUAACUCUUUCUCTT against Ehbp1l1 -0.0157
GCUCAUCUCCUUGAAUUCATT against Agbl5 0.31
GGAUACCUGAAAAUUGAUATT against Npr1 -0.667
GCCCGCCUAUUUGAAAGCATT against Zfp740 0.839
GGAGAAGCUAUGGUAUUACTT against Apc2 -0.798
GGAUGUGAAUGAGUGUGAGTT against Fbln7 0.368
GGUUCAGACAAGCAUCUAGTT against Sbp -1.04
GCCAUUCUUUGAAAAGAGGTT against Ak8 -1.77
GGCCCUCAUGAUUGCUAUGTT against Nek8 -0.722
CCCAAAAUACAUCAUCAAUTT against Psmc2 -0.444
GGAUGAGGAUGGCUAUAAGTT against Zc3h10 0.585
CCCUCUCCCUUCAAUGUGGTT against Cblif -1.38
CCAUUCCUUAAAAGAGCAUTT against Lce1g 1.07
GGUGAUGGUGAACAAGAAATT against Lgals9 -0.811
CCACUUAAAAUUCAUUCCUTT against Arl6ip1 -0.21
GGUUGUUCGUGGACACUACTT against Rpl26 -0.404
GAUAACAAGCAUCUCAUGUTT against Krtap6-5 -0.411
CCUCAUCGAAUUCGAUACCTT against Arrb2 -0.181
GGAUAACUACAGGAAUAAGTT against Spam1 -0.701
GGGUGAUCGCACGAUUGAGTT against Casq2 0.364
GCAAGCUAGAGAAAAUCAGTT against Serpinb3b -0.231
GGACACCUCGAGAUUCUCUTT against Actl11 -0.186
GGUGAUGCCACUAGUGAAGTT against Scx -0.123
GGAAUGCUUAGUGAAAUUUTT against Ahctf1 0.481
